# Source: PubChem BioAssay (EPA / NIEHS)
# Values joined by “and” are separate entries in the source; they are usually repeats but may differ in a detail not shown here. Equal values may be shown once. Where a structure was tested more than once in an assay, its records may differ in their call. Active and inactive are the calls of the source. Rule for the calls: active = hit-call score of the fitted dose curve at least 0.9, where 1 is the maximum; inactive = score below 0.9.
# Read-out: Collagen III, COL3A1 (gene 1281)
# Assay: BSK_hDFCGF_CollagenIII: BioMAP Diversity Plus: hDFCGF Assay for Collagen III Biomarker Activity (AID 2283056)
# Conditions: primary human foreskin fibroblasts; actives raise or lower the signal
# Method: BSK_hDFCGF is a cell-based, multiplexed-readout assay that uses foreskin fibroblast, a human skin primary cell, with measurements taken at 24 hours after chemical dosing in a 96-well plate.BSK_hDFCGF_CollagenIII is an assay component measured in the BSK_hDFCGF assay. It measures Collagen antibody related to regulation of gene expression using ELISA technology.Data from the assay component BSK_hDFCGF_CollagenIII was analyzed into 1 assay endpoint. This assay endpoint, BSK_hDFCGF_CollagenIII, was analyzed with bidirectional fitting relative to DMSO as the negative control and baseline of activity. Using a type of binding reporter, gain or loss-of-signal activity can be used to understand changes in the signaling as they relate to the gene COL3A1. Furthermore, this assay endpoint can be referred to as a primary readout, because this assay has produced multiple assay endpoints where this one serves a signaling function. To generalize the intended target to other relatable targets, this assay endpoint is annotated to the cell adhesion molecules intended target family, where the subfamily is collagen.
# The levels of cell surface (or secreted, indicated by the prefix "s") biomarker endpoints were measured by ELISA. Overt cytotoxicity to cells in confluent adherent cultures (all systems other than the BT system) was assessed by measuring total protein levels using sulforhodamine B (SRB) staining in parallel cultures at the time of biomarker measurements, indicated as SRB endpoints. For proliferation assays for adherent cell types, individual cell types are cultured at sub-confluence and relative cell numbers quantified by SRB staining at time points optimized for each system (48 h: 3C and CASM3C systems; 72 h: BT and HDF3CGF systems; 96 h: SAg system). SRB was performed by staining cells with 0.1% SRB after fixation with 10% TCA and reading wells at 560 nm.Viability and proliferation of PBMC (T cells) was quantified by Alamar Blue reduction for the SAg and BT systems. For PBMC viability (referred to as PBMC Cytotoxicity within the assay endpoint names), cells were plated (75,000/well in a 96-well plate) and then chemical samples added for 1 h before addition of activators, SEB and TSST-1 (20 ng/mL final concentration each). Cells were incubated for 90 h. Then, Alamar Blue (20 uL/well) (Invitrogen, Cat DAL1100) was added for 6 h, and the plates were read with a fluorescence microplate reader at 546/580 nm (excitation/emission). For PBMC proliferation, cells were plated and activated as above but incubated for only 16 h prior to addition of Alamar Blue. Plates were read after 6 h.
Structure (SMILES),outcome,AC50
C1CN(CCOCCN2CCOCC2)CCO1,inactive,–
O=C(C(=O)c1ccccc1)c1ccccc1,inactive,–
CCC(C)=NO,inactive,–
Cc1cccnc1,inactive,–
COc1ccc(C(=O)c2ccccc2O)c(O)c1,inactive,7.73 µM (active)
CN(C)c1ccc(C(c2ccccc2)c2ccc(N(C)C)cc2)cc1,–,10.7 µM (active)
CC[N+](CC)(CC(=O)Nc1c(C)cccc1C)Cc1ccccc1,inactive,–
O=[N+]([O-])c1cc(S(=O)(=O)Nc2ccccc2)ccc1Nc1ccccc1,–,5.82 µM (active) and 5.34 µM (active)
CN(C)Cc1cc(C(C)(C)C)c(O)c(C(C)(C)C)c1,–,26.9 µM (active) and 20 µM (active)
CN(C)CCC(c1ccc(Cl)cc1)c1ccccn1 (stereo not drawn),inactive,–
CC[N+](CC)(CC(=O)Nc1c(C)cccc1C)Cc1ccccc1 (tested in a mixture with another compound),inactive,–
CCCCC(CC)COC(=O)C=Cc1ccc(OC)cc1 (stereo not drawn),–,9.77 µM (active) and 7.79 µM (active)
Cc1cc(-n2nc3ccc(Cl)cc3n2)c(O)c(C(C)(C)C)c1,inactive,–
CCCCCCC(O)CCCCCCCCCCC(=O)OC (stereo not drawn),inactive,–
Sc1nc2ccccc2s1,inactive,–
CCC[Si](OC(C)=O)(OC(C)=O)OC(C)=O,inactive,–
OC(C(F)(F)F)(C(F)(F)F)C(O)(C(F)(F)F)C(F)(F)F,–,41.9 µM (active) and 23.6 µM (active)
Cc1c(C(N)=O)cc([N+](=O)[O-])cc1[N+](=O)[O-],inactive,–
CCCCCCCCCCCCCCCCCC[N+](C)(C)C,inactive,–
COc1cc(CNC(=O)CCCC/C=C/C(C)C)ccc1O,inactive,–
CCCCCCCCCC/C=C/C1CC(=O)OC1=O (stereo not drawn),inactive,–
CC(C)C1OCCN1CCOC(=O)NCCCCCCNC(=O)OCCN1CCOC1C(C)C (stereo not drawn),inactive,–
CCCCCCCCCCC1CO1 (stereo not drawn),–,20 µM (active)
CC(C)CC(=O)CC(C)CC(C)C (stereo not drawn),inactive,–
Oc1cccc2ccccc12,inactive,–
COc1ccccc1Oc1c(NS(=O)(=O)c2ccc(C(C)(C)C)cc2)nc(-c2ncccn2)nc1OCCO,–,3.9 µM (active) and 2.51 µM (active)
COC(=O)/C=C\C(=O)OC,inactive,–
